# Source: the supplement of paper PMC6992640
# Experiments:
# Assay in all cases: cell viability of combination (% of vehicle); higher = less cytotoxic
# Conditions in all cases: 1 µM; 72 h; partner dose: 10 nM
# HCI01 [1] = tested on: HCI01 (cells of a triple-negative basal-like breast cancer xenograft)
# Experimental: (§1)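 PDX cells were treated for 72 h with each drug at 1 µM plus carfilzomib (10 nM; 100 nM for WHIM2). Luciferase viability is expressed as percent of vehicle.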
# UCD52 [2] = tested on: UCD52 (cells of a triple-negative basal-like breast cancer xenograft)
# Experimental: as §1
# WHIM30 = tested on: WHIM30 (cells of a triple-negative basal-like breast cancer xenograft)
# Experimental: as §1
# HCI01 [3] = tested on: HCI01; remark: listed apart in the source
# Experimental: (§2)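 PDX cells were treated for 72 h with each drug at 1 µM plus afatinib (10 nM; 1 µM for WHIM30). Luciferase viability is expressed as percent of vehicle.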
# UCD52 [4] = tested on: UCD52; remark: listed apart in the source
# Experimental: as §2
# WHIM2 = tested on: WHIM2 (cells of a triple-negative basal-like breast cancer xenograft)
# Experimental: as §2
compound,measurement,setting,value
CCCCCCCCOc1ccccc1C(=O)Nc1ccc(C(=O)OCC[N+](C)(CC)CC)cc1.[Br-] [Otilonium Bromide] + CC(C)C[C@H](NC(=O)[C@H](CCc1ccccc1)NC(=O)CN1CCOCC1)C(=O)N[C@@H](Cc1ccccc1)C(=O)N[C@@H](CC(C)C)C(=O)[C@@]1(C)CO1 [Carfilzomib],cell viability of combination,HCI01 [1],81.5
same,cell viability of combination,UCD52 [2],67
same,cell viability of combination,WHIM30,17.7
Cc1c(C(=O)NN2CCCCC2)nn(-c2ccc(Cl)cc2Cl)c1-c1ccc(Cl)cc1 [Rimonabant] + CC(C)C[C@H](NC(=O)[C@H](CCc1ccccc1)NC(=O)CN1CCOCC1)C(=O)N[C@@H](Cc1ccccc1)C(=O)N[C@@H](CC(C)C)C(=O)[C@@]1(C)CO1 [Carfilzomib],cell viability of combination,HCI01 [1],78.4
same,cell viability of combination,UCD52 [2],63
same,cell viability of combination,WHIM30,16.3
CCCCc1oc2ccc(NS(C)(=O)=O)cc2c1C(=O)c1ccc(OCCCN(CCCC)CCCC)cc1 [Dronedarone] + CC(C)C[C@H](NC(=O)[C@H](CCc1ccccc1)NC(=O)CN1CCOCC1)C(=O)N[C@@H](Cc1ccccc1)C(=O)N[C@@H](CC(C)C)C(=O)[C@@]1(C)CO1 [Carfilzomib],cell viability of combination,HCI01 [1],76.1
same,cell viability of combination,UCD52 [2],59.3
same,cell viability of combination,WHIM30,19
CCOc1nc2cccc(C(=O)OC(C)OC(=O)OC3CCCCC3)c2n1Cc1ccc(-c2ccccc2-c2nn[nH]n2)cc1 (stereo not given) [Candesartan Cilexetil] + CC(C)C[C@H](NC(=O)[C@H](CCc1ccccc1)NC(=O)CN1CCOCC1)C(=O)N[C@@H](Cc1ccccc1)C(=O)N[C@@H](CC(C)C)C(=O)[C@@]1(C)CO1 [Carfilzomib],cell viability of combination,HCI01 [1],77.5
same,cell viability of combination,UCD52 [2],61.4
same,cell viability of combination,WHIM30,18.9
Cc1c(Cl)cccc1Nc1ccccc1C(=O)O [Tolfenamic Acid] + CN(C)C/C=C/C(=O)Nc1cc2c(Nc3ccc(F)c(Cl)c3)ncnc2cc1O[C@H]1CCOC1 [Afatinib],cell viability of combination,HCI01 [3],57.3
same,cell viability of combination,UCD52 [4],78.5
same,cell viability of combination,WHIM2,51
COCCOC(=O)C1=C(C)NC(C)=C(C(=O)OCC=Cc2ccccc2)C1c1cccc([N+](=O)[O-])c1 (stereo not given) [Cilnidipine] + CC(C)C[C@H](NC(=O)[C@H](CCc1ccccc1)NC(=O)CN1CCOCC1)C(=O)N[C@@H](Cc1ccccc1)C(=O)N[C@@H](CC(C)C)C(=O)[C@@]1(C)CO1 [Carfilzomib],cell viability of combination,HCI01 [1],104
same,cell viability of combination,UCD52 [2],63.2
same,cell viability of combination,WHIM30,19.2
CC(=O)C1(O)Cc2c(O)c3c(c(O)c2C(OC2CC(N)C(O)C(C)O2)C1)C(=O)c1ccccc1C3=O.Cl (stereo not given) [Idarubicin HCl] + CC(C)C[C@H](NC(=O)[C@H](CCc1ccccc1)NC(=O)CN1CCOCC1)C(=O)N[C@@H](Cc1ccccc1)C(=O)N[C@@H](CC(C)C)C(=O)[C@@]1(C)CO1 [Carfilzomib],cell viability of combination,HCI01 [1],187
same,cell viability of combination,UCD52 [2],21.1
same,cell viability of combination,WHIM30,5.43
CC(C)(C)Cn1c(N)nc2ccc(-c3[nH]c(C(C)(C)C)nc3-c3ccc(F)cc3)nc21.CS(=O)(=O)O.CS(=O)(=O)O + CC(C)C[C@H](NC(=O)[C@H](CCc1ccccc1)NC(=O)CN1CCOCC1)C(=O)N[C@@H](Cc1ccccc1)C(=O)N[C@@H](CC(C)C)C(=O)[C@@]1(C)CO1 [Carfilzomib],cell viability of combination,HCI01 [1],61.9
same,cell viability of combination,UCD52 [2],29.3
same,cell viability of combination,WHIM30,14.4
CNCCC(Oc1cccc2ccccc12)c1cccs1.Cl (stereo not given) [Duloxetine HCl] + CC(C)C[C@H](NC(=O)[C@H](CCc1ccccc1)NC(=O)CN1CCOCC1)C(=O)N[C@@H](Cc1ccccc1)C(=O)N[C@@H](CC(C)C)C(=O)[C@@]1(C)CO1 [Carfilzomib],cell viability of combination,HCI01 [1],81.6
same,cell viability of combination,UCD52 [2],62.4
same,cell viability of combination,WHIM30,16.1
Cc1ccc(NC(=O)c2ccc(CN3CCN(C)CC3)cc2)cc1Nc1nc(-c2cccnc2)cs1 [Masitinib (AB1010)] + CN(C)C/C=C/C(=O)Nc1cc2c(Nc3ccc(F)c(Cl)c3)ncnc2cc1O[C@H]1CCOC1 [Afatinib],cell viability of combination,HCI01 [3],47.8
same,cell viability of combination,UCD52 [4],64.5
same,cell viability of combination,WHIM2,54.7
Cc1c(-c2ccc(O)cc2)n(Cc2ccc(OCCN3CCCCCC3)cc2)c2ccc(O)cc12.Cl [Bazedoxifene HCl] + CN(C)C/C=C/C(=O)Nc1cc2c(Nc3ccc(F)c(Cl)c3)ncnc2cc1O[C@H]1CCOC1 [Afatinib],cell viability of combination,HCI01 [3],64.6
same,cell viability of combination,UCD52 [4],69.7
same,cell viability of combination,WHIM2,49.7
CC(O)C(=O)O.CC(O)C(=O)O.CN1CCN(c2ccc3c(c2)NC(=C2C(=O)N=c4cccc(F)c4=C2N)N3)CC1 [Dovitinib Dilactic acid] + CN(C)C/C=C/C(=O)Nc1cc2c(Nc3ccc(F)c(Cl)c3)ncnc2cc1O[C@H]1CCOC1 [Afatinib],cell viability of combination,HCI01 [3],42.3
same,cell viability of combination,WHIM2,30.4
C=C1C(=CC=C2CCCC3(C)C2CCC3C(C)CCCC(C)C)CC(O)CC1O (stereo not given) [Alfacalcidol] + CN(C)C/C=C/C(=O)Nc1cc2c(Nc3ccc(F)c(Cl)c3)ncnc2cc1O[C@H]1CCOC1 [Afatinib],cell viability of combination,HCI01 [3],42.1
same,cell viability of combination,UCD52 [4],50
same,cell viability of combination,WHIM2,34.4
CN(C)CC=CC(=O)Nc1cc2c(Nc3ccc(F)c(Cl)c3)ncnc2cc1OC1CCOC1 (stereo not given) [Afatinib (BIBW2992)] + CN(C)C/C=C/C(=O)Nc1cc2c(Nc3ccc(F)c(Cl)c3)ncnc2cc1O[C@H]1CCOC1 [Afatinib],cell viability of combination,HCI01 [3],44.6
same,cell viability of combination,UCD52 [4],21.3
same,cell viability of combination,WHIM2,32.4
COc1cc2nccc(Oc3ccc(NC(=O)C4(C(=O)Nc5ccc(F)cc5)CC4)cc3)c2cc1OC.O=C(O)CC(O)C(=O)O [Cabozantinib malate (XL184)] + CN(C)C/C=C/C(=O)Nc1cc2c(Nc3ccc(F)c(Cl)c3)ncnc2cc1O[C@H]1CCOC1 [Afatinib],cell viability of combination,HCI01 [3],50.8
same,cell viability of combination,UCD52 [4],64.7
same,cell viability of combination,WHIM2,43.2
Cl.OC(CNCC(O)C1CCc2cc(F)ccc2O1)C1CCc2cc(F)ccc2O1 (stereo not given) [Nebivolol] + CN(C)C/C=C/C(=O)Nc1cc2c(Nc3ccc(F)c(Cl)c3)ncnc2cc1O[C@H]1CCOC1 [Afatinib],cell viability of combination,HCI01 [3],47.1
same,cell viability of combination,UCD52 [4],64.9
same,cell viability of combination,WHIM2,44.7
Nc1c(CC(=O)[O-])cccc1C(=O)c1ccccc1.O.[Na+] [Amfenac Sodium Monohydrate] + CN(C)C/C=C/C(=O)Nc1cc2c(Nc3ccc(F)c(Cl)c3)ncnc2cc1O[C@H]1CCOC1 [Afatinib],cell viability of combination,HCI01 [3],54.7
same,cell viability of combination,UCD52 [4],76.3
same,cell viability of combination,WHIM2,47.6
C=C1C(=CC=C2CCCC3(C)C2CCC3C(C)C=CC(C)C(C)C)CC(O)CC1O (stereo not given) [Doxercalciferol] + CN(C)C/C=C/C(=O)Nc1cc2c(Nc3ccc(F)c(Cl)c3)ncnc2cc1O[C@H]1CCOC1 [Afatinib],cell viability of combination,HCI01 [3],44.8
same,cell viability of combination,UCD52 [4],47.6
same,cell viability of combination,WHIM2,37.1
Cl.OC(c1cc(C(F)(F)F)nc2c(C(F)(F)F)cccc12)C1CCCCN1 (stereo not given) [Mefloquine hydrochloride] + CN(C)C/C=C/C(=O)Nc1cc2c(Nc3ccc(F)c(Cl)c3)ncnc2cc1O[C@H]1CCOC1 [Afatinib],cell viability of combination,HCI01 [3],49.3
same,cell viability of combination,UCD52 [4],50.3
same,cell viability of combination,WHIM2,55.9
CNC(=O)c1cc(Oc2ccc(NC(=O)Nc3ccc(Cl)c(C(F)(F)F)c3)c(F)c2)ccn1 [Regorafenib] + CN(C)C/C=C/C(=O)Nc1cc2c(Nc3ccc(F)c(Cl)c3)ncnc2cc1O[C@H]1CCOC1 [Afatinib],cell viability of combination,HCI01 [3],46.8
same,cell viability of combination,UCD52 [4],55.9
same,cell viability of combination,WHIM2,44.2
CC(C)(C)NC(=O)C1CC2CCCCC2CN1CC(O)C(Cc1ccccc1)NC(=O)C(CC(N)=O)NC(=O)c1ccc2ccccc2n1.CS(=O)(=O)O (stereo not given) [Saquinavir mesylate] + CN(C)C/C=C/C(=O)Nc1cc2c(Nc3ccc(F)c(Cl)c3)ncnc2cc1O[C@H]1CCOC1 [Afatinib],cell viability of combination,HCI01 [3],48.2
same,cell viability of combination,UCD52 [4],61.1
same,cell viability of combination,WHIM2,47.9
CCCCCCCCCCCC1=C(O)C(=O)C=C(O)C1=O [Embelin] + CN(C)C/C=C/C(=O)Nc1cc2c(Nc3ccc(F)c(Cl)c3)ncnc2cc1O[C@H]1CCOC1 [Afatinib],cell viability of combination,HCI01 [3],52.9
same,cell viability of combination,UCD52 [4],67.8
same,cell viability of combination,WHIM2,42.9
C[C@H]1O[C@@H](O[C@H]2[C@@H](O)C[C@H](O[C@H]3[C@@H](O)C[C@H](O[C@H]4CC[C@@]5(C)[C@H](CC[C@@H]6[C@@H]5C[C@@H](O)[C@]5(C)[C@@H](C7=CC(=O)OC7)CC[C@]65O)C4)O[C@@H]3C)O[C@@H]2C)C[C@H](O)[C@@H]1O [Digoxin] + CN(C)C/C=C/C(=O)Nc1cc2c(Nc3ccc(F)c(Cl)c3)ncnc2cc1O[C@H]1CCOC1 [Afatinib],cell viability of combination,HCI01 [3],27.8
same,cell viability of combination,UCD52 [4],19.5
same,cell viability of combination,WHIM2,61.3
COc1cccc2c1C(=O)c1c(O)c3c(c(O)c1C2=O)CC(O)(C(=O)CO)CC3OC1CC(N)C(O)C(C)O1.Cl (stereo not given) [Epirubicin HCl] + CN(C)C/C=C/C(=O)Nc1cc2c(Nc3ccc(F)c(Cl)c3)ncnc2cc1O[C@H]1CCOC1 [Afatinib],cell viability of combination,HCI01 [3],58
same,cell viability of combination,UCD52 [4],28
same,cell viability of combination,WHIM2,10.2
CCN1CCN(Cc2ccc(Nc3ncc(F)c(-c4cc(F)c5nc(C)n(C(C)C)c5c4)n3)nc2)CC1.CS(=O)(=O)O + CN(C)C/C=C/C(=O)Nc1cc2c(Nc3ccc(F)c(Cl)c3)ncnc2cc1O[C@H]1CCOC1 [Afatinib],cell viability of combination,HCI01 [3],40.5
same,cell viability of combination,UCD52 [4],40.5
same,cell viability of combination,WHIM2,82.2
CC(C)Nc1cc(-c2c[nH]c(C(=O)NC(CO)c3cccc(Cl)c3)c2)c(Cl)cn1 (stereo not given) + CN(C)C/C=C/C(=O)Nc1cc2c(Nc3ccc(F)c(Cl)c3)ncnc2cc1O[C@H]1CCOC1 [Afatinib],cell viability of combination,HCI01 [3],50.7
same,cell viability of combination,UCD52 [4],50.5
same,cell viability of combination,WHIM2,30.3
CN1CCCC1CCOC(C)(c1ccccc1)c1ccc(Cl)cc1.O=C(O)C=CC(=O)O (stereo not given) [Clemastine Fumarate] + CN(C)C/C=C/C(=O)Nc1cc2c(Nc3ccc(F)c(Cl)c3)ncnc2cc1O[C@H]1CCOC1 [Afatinib],cell viability of combination,HCI01 [3],54.6
same,cell viability of combination,UCD52 [4],65.2
same,cell viability of combination,WHIM2,54
